Assay outcomes deposited in PubChem BioAssay by several laboratories.
SKKanGAS inh = SKKanGAS growth inhibition; S. pyogenes SKKanGAS, kanamycin growth, BacTiter-Glo, 6 h; inhibition, % at 7.5 µM; 300,000 compounds, 1.3% hits; AID 1662;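 active = mean replicate score, as percent of positive control median, at least 50; inconclusive = mean below 50 but one replicate at or above 50; inactive = mean and every replicate below 50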;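 note: strain carries kanamycin resistance gene driven by streptokinase promoter and grows in 40 µg/ml kanamycin; loss of luminescence reflects streptokinase promoter inhibition or plain growth inhibition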
Beta apoptosis = blocks beta cell apoptosis | INS-1E cytokine-induced death, ATP luminescence, 48 h; percent of positive-control rescue, neutral wells zero | protection from apoptosis, % (test concentration not listed) | 300,000 compounds, 0.8% hits | AID 435005;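 active = Every replicate reaches about 75%, or at least half do and their mean reaches it too, limit read from the data; inconclusive = At least half of replicates reach the limit but their mean does not; inactive = Under half of replicates reach the limit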;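 note: higher means more ATP so stronger rescue from cytokine killing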
NR3A LBD binder = NR3A (human) ligand-binding domain modulation | 340,000 compounds, 2.5% hits | AID 1259313 | NR3A LBD differential scanning fluorimetry, Tm shift; 0% = protein alone, 100% = glycine-bound protein | Tm shift relative to glycine control, % at 25 µM;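 active = melting temperature shift of at least 10% of the positive control shift, at one fixed dose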
Mdm2 MdmX PPI = inhibitors of human Mdm2/MdmX interaction. O15151+Q00987. SaOS-2 split-luciferase Mdm2/MdmX complementation, luminescence. 330,000 compounds, 3% hits. AID 485346. inhibition, % at 8 µM;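 active = inhibition of at least 50% at 8 µM in the primary screen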
Target sequence (O15151 whole entry, looked up): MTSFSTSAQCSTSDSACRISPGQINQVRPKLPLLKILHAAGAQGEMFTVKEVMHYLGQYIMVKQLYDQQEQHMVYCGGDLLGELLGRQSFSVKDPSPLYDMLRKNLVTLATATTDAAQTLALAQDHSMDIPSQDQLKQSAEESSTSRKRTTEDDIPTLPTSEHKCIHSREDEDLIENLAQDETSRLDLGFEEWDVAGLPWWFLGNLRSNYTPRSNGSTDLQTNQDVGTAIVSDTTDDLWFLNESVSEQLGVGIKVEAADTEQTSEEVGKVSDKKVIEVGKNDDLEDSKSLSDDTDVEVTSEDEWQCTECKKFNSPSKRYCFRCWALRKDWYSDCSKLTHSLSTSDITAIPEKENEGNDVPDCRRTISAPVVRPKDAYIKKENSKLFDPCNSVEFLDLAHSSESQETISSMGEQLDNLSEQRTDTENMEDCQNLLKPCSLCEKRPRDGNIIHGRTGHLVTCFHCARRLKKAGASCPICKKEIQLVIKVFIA
Target sequence (Q00987 whole entry, looked up): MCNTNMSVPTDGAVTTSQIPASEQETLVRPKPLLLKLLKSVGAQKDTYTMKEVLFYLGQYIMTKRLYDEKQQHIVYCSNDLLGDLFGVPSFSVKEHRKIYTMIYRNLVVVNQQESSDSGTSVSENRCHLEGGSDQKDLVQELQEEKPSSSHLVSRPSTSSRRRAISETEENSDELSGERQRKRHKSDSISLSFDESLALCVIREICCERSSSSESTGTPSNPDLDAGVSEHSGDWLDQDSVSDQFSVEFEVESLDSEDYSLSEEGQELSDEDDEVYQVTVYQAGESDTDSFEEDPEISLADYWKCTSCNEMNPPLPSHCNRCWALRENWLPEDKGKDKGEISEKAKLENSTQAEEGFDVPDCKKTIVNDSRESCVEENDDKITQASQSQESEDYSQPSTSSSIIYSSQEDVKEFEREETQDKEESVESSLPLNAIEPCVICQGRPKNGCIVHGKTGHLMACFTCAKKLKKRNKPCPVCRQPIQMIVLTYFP
CSC inhib = cancer stem cell inhibition; cancer stem cell-like cells viability, luminescence; inhibition, % at 7.5 µM; 300,000 compounds, 1.1% hits; AID 2717; in the data active = inhibition above about 75%; inconclusive = no clear call, values can overlap the other calls; tested in HMLE shEcad cells
MPTP inh = inhibitors of mitochondrial permeability transition pore; inhibition, % at 10 µM; isolated mouse mitochondria, Ca2+ swelling absorbance, 30 min; 360,000 compounds, 1.4% hits;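 active = inhibition of 50% or more, scaled per plate between neutral and stimulator controls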
Rh123 counter = mitochondrial membrane potential, counter-screen. AID 624504. inhibition, % at 10 µM. 5,000 compounds, 78% hits. shares compounds with MPTP inh. isolated mitochondria, Rhodamine 123 fluorescence; in the data active = inhibition above about 22%
MPTP swell DR = MPTP inhibition, dose response swelling confirmation. 780 compounds, 58% hits. isolated mitochondria swelling, absorbance. AID 651561. IC50, µM. shares compounds with MPTP inh; in the data active = IC50 below about 20 µM
MPTP cs DR = MPTP inhibitor counter-screen activity, dose response; IC50, µM; 780 compounds, 49% hits; isolated mitochondria counterscreen, fluorescence read-out; shares compounds with MPTP inh; in the data active = IC50 below about 80 µM
Each line names hits and unclear results; the compound was inactive in the other large screens (follow-up assays come after a bar, where shown). In the library only some 6.9% were active in any assay of this set; here they are far more common.

O=c1[nH]nc(SCc2nnc(-c3cccc(Cl)c3)o2)n1C1CCCCC1	MPTP inh 73 | Rh123 counter 33
CCOC(=O)c1c(N/N=C/c2cccnc2)n[nH]c1C	none
CC(C)N(CCC(=O)c1ccc2ccccc2c1)Cc1ccccc1	CSC inhib 75, MPTP inh 99 (no result: SKKanGAS inh) | Rh123 counter inactive
COc1cccc(OCc2cc(C(=O)N3CCC(c4ccncc4)CC3)no2)c1	MPTP inh 80 | Rh123 counter 75
CNc1nc2cc([N+](=O)[O-])c([N+](=O)[O-])cc2nc1NC	Beta apoptosis 98, MPTP inh 105 (no result: Mdm2 MdmX PPI) | Rh123 counter 94
COC(=O)c1ccc(C2NCCc3cc(OC)c(OC)cc32)cc1 (centres undefined)	none
CC1=C(C(=O)Nc2ccc(C(=O)NC(C)c3ccccc3)cc2)SCCO1 (centres undefined)	none
O=C(CSc1nc2ccc([N+](=O)[O-])cc2[nH]1)c1ccc2ccccc2c1	NR3A LBD binder 23, MPTP inh 99 (no result: CSC inhib) | Rh123 counter 68
Cc1nc(NC(=O)c2ccco2)sc1C(=O)O	none (no result: Mdm2 MdmX PPI)
Cc1ccc(OCCn2c(Br)nc3c2c(=O)n(C)c(=O)n3C)cc1	MPTP inh 82 | Rh123 counter 60
COc1cccc(-c2noc(CCC(=O)N3CCN(c4cc(C)ccc4C)CC3)n2)c1	none (no result: SKKanGAS inh, Beta apoptosis, CSC inhib)
CCOC(=O)N1CCC(Nc2c(Nc3cccc(CC)c3)c(=O)c2=O)CC1	MPTP inh 89 | Rh123 counter 72
Cc1ccc(S(=O)(=O)N2CC(C)C(=O)CC2C)cc1 (centres undefined)	none
O=C(CN(C1CC1)S(=O)(=O)c1ccc(S(=O)(=O)NC2CCCCC2)cc1)Nc1ccccc1	none (no result: SKKanGAS inh, Beta apoptosis, Mdm2 MdmX PPI, CSC inhib)
Cn1nc(C(C)(C)C)cc1C(=O)NCc1cc(F)cc2c1OCOC2	Beta apoptosis 102, MPTP inh 92 | Rh123 counter 84
C=CCC[C@@H](Cc1ccc(F)cc1)C(=O)OC[C@H](Cc1c[nH]c2ccccc12)NC(=O)[C@@H](CC=C)CC(=O)N[C@@H](CO)Cc1ccccc1	none (no result: SKKanGAS inh)
CCc1nc2ccc(C(=O)NCc3cccs3)cn2c1N(CC)CCN(C)C	none (no result: SKKanGAS inh, Beta apoptosis, NR3A LBD binder, Mdm2 MdmX PPI, CSC inhib)
Clc1ccc(N/N=C/c2ccncc2)cc1Cl	NR3A LBD binder 12, MPTP inh 70 (no result: Beta apoptosis, CSC inhib) | Rh123 counter 56
COC(=O)c1cccc(NC(=O)CCc2c(C)noc2C)c1	none (no result: SKKanGAS inh)
Cc1cccc(OCCNc2cc(N3CCOCC3)ccc2[N+](=O)[O-])c1	none
CN(Cc1ccccc1F)C(=O)c1sccc1-c1ccccc1	none
NN/C(=C\[N+](=O)[O-])Nc1ccc(Cl)cc1	MPTP inh 55 | Rh123 counter 87
CCc1cccc(NC(=O)C(NC(=O)C2CCCCC2)C(C)C)c1 (centres undefined)	none
Cc1ccc(Cn2c(=N)n(CC(O)c3ccco3)c3ccccc32)cc1 (centres undefined)	MPTP inh 70 | Rh123 counter 43
CC(C)CC(=O)NC(NC(=S)Nc1ccccc1)C(Cl)(Cl)Cl (centres undefined)	none
O=C(NCC(=O)N1CCOCC1)c1ccc(Cl)c(Cl)c1	none (no result: SKKanGAS inh)
COC(=O)c1ccc(N2CCN(S(=O)(=O)c3ccc4ccccc4c3)CC2)c([N+](=O)[O-])c1	MPTP inh 72 | Rh123 counter 57
O=C(Nc1ccc(NC(=O)c2ccco2)c(Cl)c1)c1ccccc1	none
O=C1Nc2ccccc2C(O)(C(=O)NCc2ccco2)N1c1ccc(Cl)cc1 (centres undefined)	MPTP inh 90 | Rh123 counter 87
CC(=O)CCS(=O)(=O)c1ccc(Oc2ccc(S(=O)(=O)CCC(C)=O)cc2)cc1	MPTP inh 58 | Rh123 counter inactive | MPTP swell DR inactive | MPTP cs DR 59
COc1cccc(N=Cc2c(O)c3ccccc3oc2=O)c1	none
COc1ccc(CN(C)Cc2nc(Cc3cccc(F)c3)no2)c2cccnc12	MPTP inh 73 | Rh123 counter 83
CCCCCCn1c(=O)n2n(c1=O)[C@@H]1CN(S(=O)(=O)c3ccc(C)cc3)C[C@]1(O)[C@@H](OC(=O)NCC1CCCCC1)C2	none (no result: SKKanGAS inh, Beta apoptosis, NR3A LBD binder, Mdm2 MdmX PPI, CSC inhib)
CCOC(=O)C1CCCN(S(=O)(=O)c2ccc(S(=O)(=O)N(CC)CC)cc2)C1 (centres undefined)	Beta apoptosis 110, MPTP inh 97 (no result: CSC inhib) | Rh123 counter 102
COc1cccc(C(=O)Nc2cc(C(=O)NCCc3ccccc3)ccc2Cl)c1	none
CC(C)(C)NC(=O)NC(=O)COC(=O)C1CCN(S(=O)(=O)c2cccs2)CC1	none (no result: SKKanGAS inh, Beta apoptosis, CSC inhib)
O=C1C(Cl)=C(Nc2ccccc2O)C(=O)N1CCc1ccccc1	MPTP inh 61 | Rh123 counter 60
Oc1ccc(C[C@H]2CNCCN2CCc2cccc3ccccc23)cc1	MPTP inh 76 | Rh123 counter inactive | MPTP swell DR 4.8 | MPTP cs DR inactive
CC(C)NC(=O)N1Cc2cc(C(=O)NC3CCCCC3)nc(-c3cccc(-c4cccnc4)c3)c2[C@@H]1CCO	none (no result: SKKanGAS inh, Beta apoptosis, NR3A LBD binder, Mdm2 MdmX PPI, CSC inhib)
CC(Oc1ccc(Br)cc1Cl)C(=O)Nc1ccncc1 (centres undefined)	MPTP inh 77 (no result: Beta apoptosis, CSC inhib) | Rh123 counter 80
O=C(Cc1cccs1)Nc1nc(-c2ccc(F)cc2F)cs1	MPTP inh 73 (no result: CSC inhib) | Rh123 counter 91
CCCCCCCCCCCC(=O)c1c(O)cccc1O	SKKanGAS inh 103, MPTP inh 66 | Rh123 counter 56
CCN(C(=O)COC(=O)c1oc2ccc(OC)cc2c1C)C1CCCCC1	none
Cc1ccc(F)cc1CNC(=O)c1cc(COc2ccc3ncccc3c2)on1	MPTP inh 95 | Rh123 counter 105
Cc1ccc2c(c1)S/C(=C\c1cccc[n+]1C)N2CCO	none
CN1CCN(C2=Cc3ccccc3Sc3cc(F)ccc32)CC1	MPTP inh 98 | Rh123 counter inactive
COc1ccc(Cl)c2sc(N(CCN(C)C)C(=O)c3ccc4c(c3)OCCO4)nc12	MPTP inh 74 (no result: Beta apoptosis, NR3A LBD binder) | Rh123 counter inactive | MPTP swell DR inactive | MPTP cs DR 50
Cc1n[nH]c(C)c1Sc1ccccc1N=Cc1cc(Cl)cc([N+](=O)[O-])c1O	none
N#CC1=C(SCC(=O)NC23CC4CC(CC(C4)C2)C3)NC(=O)C(C#N)C12CCCCC2 (centres undefined)	NR3A LBD binder 12, MPTP inh 80 | Rh123 counter 87
CC(=O)Nc1ccc(NC(=S)Nc2ccc(Br)cc2)cc1	MPTP inh 98 | Rh123 counter 88
O=C(NCC(=O)N(c1ccc(F)cc1)C(C(=O)NC1CCCC1)c1cccnc1)c1ccco1 (centres undefined)	none
O=C(/C=C/c1ccc([N+](=O)[O-])cc1)Nc1cccnc1	none
CC(C)(C)S(=O)(=O)/C(C#N)=N/Nc1ccc(Cl)cc1	MPTP inh 92 | Rh123 counter 87
